Experimental data as given in PubChem BioAssay (EPA / NIEHS).
Values joined by “and” are separate entries in the source; they are usually repeats but may differ in a detail not shown here. Equal values may be shown once. Some compounds were tested as several samples or in several runs, with calls that do not always agree. Active and inactive are the calls of the source. The calls were made as follows: active = hit-call score of the fitted dose curve at least 0.9, where 1 is the maximum; inactive = score below 0.9.

The molecules below were run on CD40, CD40 (gene 958) (assay: BSK_LPS_CD40: BioMAP Diversity Plus: LPS Assay for CD40 Biomarker Activity (AID 2283076)). Settings: primary human HUVEC with PBMC; actives raise or lower the signal.
Protocol: BSK_LPS is a cell-based, multiplexed-readout assay that uses umbilical vein endothelium and peripheral blood mononuclear cells, a human vascular primary cell co-culture, with measurements taken at 24 hours after chemical dosing in a 96-well plate.BSK_LPS_CD40 is an assay component measured in the BSK_LPS assay. It measures CD40 antibody related to regulation of gene expression using ELISA technology.Data from the assay component BSK_LPS_CD40 was analyzed into 1 assay endpoint. This assay endpoint, BSK_LPS_CD40, was analyzed with bidirectional fitting relative to DMSO as the negative control and baseline of activity. Using a type of binding reporter, gain or loss-of-signal activity can be used to understand changes in the signaling as they relate to the gene CD40. Furthermore, this assay endpoint can be referred to as a primary readout, because this assay has produced multiple assay endpoints where this one serves a signaling function. To generalize the intended target to other relatable targets, this assay endpoint is annotated to the cytokine intended target family, where the subfamily is inflammatory factor.
The levels of cell surface (or secreted, indicated by the prefix "s") biomarker endpoints were measured by ELISA. Overt cytotoxicity to cells in confluent adherent cultures (all systems other than the BT system) was assessed by measuring total protein levels using sulforhodamine B (SRB) staining in parallel cultures at the time of biomarker measurements, indicated as SRB endpoints. For proliferation assays for adherent cell types, individual cell types are cultured at sub-confluence and relative cell numbers quantified by SRB staining at time points optimized for each system (48 h: 3C and CASM3C systems; 72 h: BT and HDF3CGF systems; 96 h: SAg system). SRB was performed by staining cells with 0.1% SRB after fixation with 10% TCA and reading wells at 560 nm.Viability and proliferation of PBMC (T cells) was quantified by Alamar Blue reduction for the SAg and BT systems. For PBMC viability (referred to as PBMC Cytotoxicity within the assay endpoint names), cells were plated (75,000/well in a 96-well plate) and then chemical samples added for 1 h before addition of activators, SEB and TSST-1 (20 ng/mL final concentration each). Cells were incubated for 90 h. Then, Alamar Blue (20 uL/well) (Invitrogen, Cat DAL1100) was added for 6 h, and the plates were read with a fluorescence microplate reader at 546/580 nm (excitation/emission). For PBMC proliferation, cells were plated and activated as above but incubated for only 16 h prior to addition of Alamar Blue. Plates were read after 6 h.

Q: How did the outcome turn out when OC(O)C(F)(F)C(F)(F)F was run?
A: Its outcome is “inactive”.

Q: O=C=NCc1cccc(CN=C=O)c1 was tested. Which outcome did it give?
A: Its outcome is “inactive”.

Q: With FC(F)(F)C(F)(F)C(F)(F)CC1CO1 (stereo not given) as the molecule, how does the outcome read?
A: Its outcome is “inactive”.

Q: OCC(F)(F)C(F)(F)C(F)(F)C(F)(F)C(F)(F)C(F)(F)CO was tested. Which outcome did it give?
A: Its outcome is “inactive”.

Q: With O=S(=O)(O)CCC(F)(F)C(F)(F)C(F)(F)C(F)(F)F as the molecule, how does the outcome read?
A: Its outcome is “inactive”.

Q: NCC(F)(F)C(F)(F)C(F)(F)C(F)(F)C(F)(F)C(F)(F)F was tested. Which outcome did it give?
A: The outcome was “inactive”.

Q: With C=CC(=O)OCC(F)(F)C(F)(F)C(F)(F)C(F)(F)C(F)(F)C(F)(F)C(F)(F)C(F)F as the molecule, how does the outcome read?
A: The outcome was “inactive”.

Q: What about the AC50 of the same molecule?
A: Its AC50 is 24 µM (active).

Q: Cc1cc(C)c(O)c(C(C)(C)C)c1 was tested. Which AC50 did it give?
A: Its AC50 is 30.9 µM (active).

Q: Which AC50 does the source give for CCOC(C=C(C)CCC=C(C)C)OCC here?
A: The AC50 was 30 µM (active).

Q: With Cc1cnccn1 as the molecule, how does the outcome read?
A: Its outcome is “inactive”.

Q: With C=C(C)C(=O)OCC(F)(F)C(F)(F)C(F)(F)C(F)F as the molecule, how does the outcome read?
A: Its outcome is “inactive”.

Q: With CN(C(=O)C(F)(F)C(F)(F)C(F)(F)F)[Si](C)(C)C as the molecule, how does the outcome read?
A: Its outcome is “inactive”.

Q: For CCN=C1C=CC(=C(c2ccc(N(CC)CC)cc2)c2ccc(N(CC)CC)cc2)c2ccccc21, which AC50 is on record?
A: The AC50 was 244 nM (active) and 1.3 µM (active).

Q: How did the AC50 turn out when O=C1C=CC(=O)N1c1ccc(Cc2ccc(N3C(=O)C=CC3=O)cc2)cc1 was run?
A: Its AC50 is 10.4 µM (active).

Q: With O=C(O)C(F)(F)C(F)(F)C(F)(F)OC(F)(C(F)(F)F)C(F)(F)F as the molecule, how does the outcome read?
A: Its outcome is “inactive”.

Q: Which AC50 does the source give for C=CC(=O)OCC(F)(F)C(F)(F)C(F)(F)COC(=O)C=C here?
A: The AC50 was 8.33 µM (active) and 8.66 µM (active).

Q: NC(=O)C(F)(F)C(F)(F)C(F)(F)C(F)F was tested. Which outcome did it give?
A: Its outcome is “inactive”.

Q: With Nc1cc([N+](=O)[O-])cc(Cl)c1O as the molecule, how does the outcome read?
A: Its outcome is “inactive”.

Q: Which outcome does the source give for CNS(=O)(=O)C(F)(F)C(F)(F)C(F)(F)C(F)(F)C(F)(F)C(F)(F)C(F)(F)C(F)(F)F here?
A: Its outcome is “inactive”.

Q: CC(C)(C)c1cc(CCC(=O)NCCCCCCNC(=O)CCc2cc(C(C)(C)C)c(O)c(C(C)(C)C)c2)cc(C(C)(C)C)c1O was tested. Which outcome did it give?
A: The outcome was “inactive”.

Q: How did the AC50 turn out when Cc1ccc(S(=O)(=O)C(I)I)cc1 was run?
A: The AC50 was 2.38 µM (active).

Q: How did the outcome turn out when Brc1nc2ccccc2s1 was run?
A: Its outcome is “inactive”.

Q: FC(F)(F)C(F)(F)C(F)(F)C(F)(F)C(F)(F)C(F)(F)C(F)(F)CCI was tested. Which outcome did it give?
A: The outcome was “inactive”.

Q: With COC(F)(C(F)F)C(F)(F)F (stereo not given) as the molecule, how does the outcome read?
A: The outcome was “inactive”.

Q: With NS(=O)(=O)C(F)(F)C(F)(F)C(F)(F)C(F)(F)C(F)(F)C(F)(F)F as the molecule, how does the AC50 read?
A: Its AC50 is 20.1 µM (active).

Q: What about the outcome of the same molecule?
A: Its outcome is “inactive”.

Q: How did the outcome turn out when NC(=O)C(F)(F)C(F)(F)C(F)(F)C(F)(F)C(N)=O was run?
A: The outcome was “inactive”.

Q: For O=S(=O)(Cl)C(F)(F)C(F)(F)C(F)(F)C(F)(F)C(F)(F)C(F)(F)C(F)(F)C(F)(F)F, which outcome is on record?
A: Its outcome is “inactive”.

Q: How did the outcome turn out when NC(=O)C(F)(F)C(F)(F)C(F)(F)C(F)(F)C(F)(F)C(F)(F)C(F)(F)F was run?
A: The outcome was “inactive”.

Q: OCC(F)(F)C(F)(F)C(F)(F)CO was tested. Which outcome did it give?
A: Its outcome is “inactive”.

Q: How did the outcome turn out when CCN(CCO)S(=O)(=O)C(F)(F)C(F)(F)C(F)(F)C(F)(F)C(F)(F)C(F)(F)C(F)(F)C(F)(F)F was run?
A: The outcome was “inactive”.

Q: How did the AC50 turn out when C=CC(=O)OCCC(F)(F)C(F)(F)C(F)(F)C(F)(F)F was run?
A: The AC50 was 30 µM (active) and 45.5 µM (active).

Q: With NCC(F)(F)C(F)(F)C(F)(F)C(F)(F)C(F)(F)C(F)(F)C(F)(F)C(F)(F)F as the molecule, how does the outcome read?
A: Its outcome is “inactive”.

Q: Which outcome does the source give for CCN(CC)c1ccc2c(c1)Oc1cc(N(CC)CC)ccc1C21OC(=O)c2ccccc21 here?
A: Its outcome is “inactive”.

Q: For C[Si](Cl)(Cl)CCC(F)(F)C(F)(F)C(F)(F)C(F)(F)C(F)(F)C(F)(F)F, which outcome is on record?
A: Its outcome is “inactive”.

Q: O=C=Nc1cccc2c(N=C=O)cccc12 was tested. Which outcome did it give?
A: The outcome was “inactive”.

Q: How did the outcome turn out when O=C(O)C(F)(F)OC(F)(F)C(F)(F)OC(F)(F)C(F)(F)OC(F)(F)F was run?
A: The outcome was “inactive”.

Q: Which outcome does the source give for NC(=O)C(F)(F)C(F)(F)C(F)(F)F here?
A: The outcome was “inactive”.

Q: Cc1ccc(O)c(-n2nc3ccccc3n2)c1 was tested. Which outcome did it give?
A: Its outcome is “inactive”.
